CHX counter: counter-screen for Shiga toxin inhibitors: cycloheximide protein synthesis inhibition; cell reporter, cycloheximide protein synthesis inhibition counterscreen; 300,000 compounds, 12% hits; max response, %; AID 2314; in the data active = max response mostly above about 13%, no sharp cut-off; inactive = mostly below about 14%; note: read at 38.3 µM for the half of the compounds with a filed dose; 0% is about no effect
Pf growth 96h: P. falciparum growth inhibition at 96 hour, primary screen for plastid delayed-death inhibitors | P. falciparum luciferase reporter growth, 96 h | Potency, µM (highest dose often 28.7 µM), inactives show at the highest dose activity change, negative = inhibition, actives largely listed as inhibitors | 320,000 compounds, 6.9% hits; note: potency is the fitted concentration of half-maximal effect; % is set by controls: 0 for no effect and ±100 for the full control effect
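Two-generation exposure (96 h) targets delayed-death phenotype. Reporter parasites carrying integrated firefly luciferase, in red cells at 2% hematocrit and 0.05% parasitemia final, kept at 37 C, 5% CO2; luminescence loss indicates inhibition.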
Shiga inhibitor: blocks Shiga toxin action in Vero cells. 290,000 compounds, 9.2% hits. inhibition, % at 38.7 µM. Vero cells, Shiga toxin protein synthesis inhibition reporter. AID 2315; in the data active = inhibition mostly above about 28%, no sharp cut-off; inactive = mostly below about 43%; note: 0% is about no effect
Pf growth 48h: inhibits P. falciparum growth in the first generation, 48 h; 310,000 compounds, 5.9% hits; P. falciparum luciferase growth in erythrocytes, 48 h; Potency, µM (titrated, usually from 28.7 µM), inactives show at the top dose activity change, negative = inhibition, hits mostly inhibitors; note: potency is the fitted concentration of half-maximal effect; % is set by controls: 0 for no effect and ±100 for the full control effect
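In quantitative HTS format, infected erythrocytes bearing luciferase-reporter parasites were treated for a single generation at 37 C. Luminescence after adding detection reagent served as the growth measure.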
AMA1 RON2 block: AMA1-RON2 (P. falciparum) interaction inhibition. Potency, µM (doses to about 58.2 µM), for the others: top-dose activity change, negative = inhibition, most hits filed as inhibitors. AID 720542. 360,000 compounds, 0.2% hits. AlphaScreen AMA1-biotinylated RON2 peptide binding;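 note: potency is the fitted concentration of half-maximal effect; 0% = vehicle wells and -100% = peptide control; nearly all actives have a fitted effect of over 45% in size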
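AMA1 (3D7) with his tag at 25 nM final met compounds first, then biotinylated RON2 peptide at 25 nM; detection used donor plus acceptor beads, 10 µg/mL apiece, read by AlphaScreen after 30 min at room temperature.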
HCV inh: HCV inhibition | Potency, µM (highest dose often 41.8 µM), for inactives: at the top dose activity change, negative = inhibition, usual class: inhibitors | Huh7.5.1 HCVcc-Cre infection, luciferase reporter, 44 h | 340,000 compounds, 3.4% hits; note: potency is the fitted concentration of half-maximal effect; % is set by controls: 0 for no effect and ±100 for the full control effect
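HCVcc-Cre virus at an moi near 0.5 was added right after compound to cells cultured 4 h from seeding (1,000 cells/well). Luciferase activity was determined 44 h later, 15 min after substrate addition at RT.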
The depositor's hits bear a star; i = inactive; ? = inconclusive; / = no result given; + = active, no number; [ ] = another dose, or the depositor's remark. This is a sample that favours compounds with a hit; in the whole collection about 21% have one here. Unless noted, calls come from the whole dose curve; as a rule, active = well fitted curve in the direction sought with a large enough effect; inconclusive = small, poorly fitted or top-dose-only effect, or another doubt; inactive = no such curve, though single readings can be large; an effect the other way counts as inactive or inconclusive.

SMILES	CHX counter	Pf growth 96h	Shiga inhibitor	Pf growth 48h	AMA1 RON2 block	HCV inh
CCCC(=O)c1cn(CC(=O)OC)c2ccccc12	-2	1µM*	10	7%	0%	6%
NNC(=O)Nc1cccc(C(F)(F)F)c1	7	?	10	15%	18%	14%
COc1ccc(OC)c(-c2nc(CN(C)C(C)c3ccncn3)c(C)o2)c1 (stereo unspecified)	2	15%	-9	-16%	60%	-11%
COC(=O)c1sccc1-c1ccc(C(=O)Nc2ccccc2)o1	78*	142%	75*	135%	-10%	?
COc1ccc(-n2c(SCC#N)nnc2-c2ccc(NS(=O)(=O)c3ccc(C)cc3)cc2)cc1	-5	14%	-12	/	4%	?
Cc1cc(C(=O)Nc2ccc3ccccc3c2)oc1C	30*	-23%	127*	117%	-20%	11µM*
O=S1(=O)Nc2c(ccc3cccnc23)-c2ccccc21	8	-1%[5.75 µM]	29	2.6µM*	-93%	?
COc1cc(C2CC(=O)Nc3ccccc3S2)cc(OC)c1OC (stereo unspecified)	-3	0%	-20	?	-3%	-11%
Oc1ccc(Cl)cc1CNCc1cccc2ccccc12	/	0.93µM*	/	0.41µM*	78%	4%
Cc1csc(NC(=O)CN(C)S(=O)(=O)c2cccc3cccnc23)n1	5	66%	4	/	-1%	?
Cc1ccc(C(=O)Nc2ccccc2C(=O)Nc2ccccn2)cc1Cl	7	?	-2	43%	-10%	?
O=C(Cn1cc(C(=O)c2ccccc2)c2ccccc21)NCc1ccco1	78*	15%	74	39%	-16%	?
C1=C(c2ccccc2)N2CCN=C2S1	-2	/	-15	7%	-1%	-13%
COc1cc(F)ccc1-c1cc(C(=O)Nc2cc(OC)c(OC)c(OC)c2)[nH]n1	/	/	/	/	6%	/
CCOC(=O)c1nn(-c2ccc(OCC)cc2)c2nc(-c3ccco3)c(C#N)c(=O)n12	-3	?	-9	12µM*	-7%	4%
COc1cc(C(=O)OCC(=O)N2CCCCC2C)ccc1OCc1c(C)noc1C (stereo unspecified)	9	?	42	9.3µM*	-3%	-15%
COc1ccc(N2CCN(C(=O)C3CCCN3S(=O)(=O)c3cccc4nsnc34)CC2)cc1 (stereo unspecified)	-2	?	-6	-7%	-9%	11%
COc1cccc(/C=N/NC(=S)NC2CC3CCC2C3)c1OC (stereo unspecified)	-1	4.7µM*	-5	6.6µM*	101%	-20%
O=C(c1cccc(COc2ccc(Cl)cc2Cl)c1)N1CCN(c2ccccn2)CC1	92*	23%	+	194%	-8%	?
CCn1c(SCC(=O)c2ccc(Cl)cc2)nnc1-c1cccs1	23	-12%	25	/	8%	?
CCC(=O)Nc1cccc(-n2nnnc2SCC(=O)N2CCCCC2)c1	18*	-9%	27	6%	0%	?
O=C(C[C@@H]1C/C=C\CC[C@H](Cc2ccc(F)cc2)C(=O)OC[C@@H]2CCCN2C1=O)N[C@H](CO)Cc1ccccc1	/	/	/	/	2%	?
Cc1onc(-c2ccccc2)c1C(=O)Nc1nnc(N2CCCCCC2)s1	4	107%	9	?	5%	1%
Cc1sc2ncnc(Nc3ccccc3)c2c1C	1	/	-11	19%	3%	?
O=C(/C=C/c1cccs1)Nc1cccc(NC(=O)/C=C/c2cccs2)n1	40*	-17%	90*	49%	-10%	?
SMILES	CHX counter	Pf growth 96h	Shiga inhibitor	Pf growth 48h	AMA1 RON2 block	HCV inh
CCOc1ccc(CNC(=O)CCC(=O)N2Cc3ccccc3Oc3ncccc32)cc1	-3	?	2	?	-10%	5%
COc1cc(/C=C2/C(=O)NN(c3ccc(C)c(Cl)c3)C2=O)cc([N+](=O)[O-])c1O	-2	-3%	1	28%	0%	14%
CCC1CCCCN1C(=O)CCCc1ccccc1 (stereo unspecified)	35*	-3%	70*	65%	2%	10%
Cc1cc(C(=O)Nc2nc3c(C)cccc3s2)c(C)o1	19*	45%	11	19%	-4%	-20%
COC(=O)[C@@]1(Cc2ccc(F)cc2)[C@H]2c3cc(C(=O)N(C)C)n(Cc4c(CO)[nH]cc(C)c4=O)c3C[C@H]2CN1C(=O)c1ccccc1	14	1.9µM*	15	1.3µM*	-4%	3%[8.37 µM]
COc1cccc(C2c3[nH]c4ccccc4c3C[C@H]3C(=O)N(CCCOC(C)C)CC(=O)N23)c1 (stereo partly specified)	7	?	-10	-20%	-6%	17%
COc1ccc(S(=O)CC(=O)Nc2ccc(Cl)cc2Cl)cc1 (stereo unspecified)	-2	44%	9	13%	0%	-2%
CC(=O)c1ccc(NC(=O)Cc2cccs2)cc1	28*	1%	/	191%	-23%	11%
Cc1cccc(C)c1OCC(=O)NCC1COc2ccccc2O1 (stereo unspecified)	/	25%	/	14%	9%	8%
Clc1ccccc1-c1nc(-c2ccc(Br)o2)no1	37*	?	129*	7%	8%	?
O=C(O)CCC(=O)N1CCC(n2nnc3cc(C(F)(F)F)ccc32)CC1	-2	0%	-6	2.1µM*	20%	9%
C/C(=N\NC(=O)c1ccncc1)c1cccnc1	11	-23%	39	18%	19%	4%
COc1cccc(OCC(O)CN2CCC(CN3C(=O)c4cccc5cccc(c45)C3=O)CC2)c1 (stereo unspecified)	-5	?	13	?	?	?
C=C1C(=O)OC2CC1C(O)CC(C)=CCCC(C)=CC(O)CC2C (stereo unspecified)	/	/	/	/	19%	7.1µM*
CCCCOc1ccc(C(=O)NCC(=O)NNC(=O)c2ccco2)cc1	/	/	/	/	45%	13%
Cc1ccc(OCCC(=O)OCC(=O)Nc2ccc(Cl)cn2)cc1	5	35%	-19	13%	0%	21%
CCOC(=O)CCC(=O)Nc1ccc(S(=O)(=O)N2CCCCC2)cc1	-3	5.2µM*	-12	-3%	-11%	1%
CN(C)c1ccc2c(-c3ccccc3)c3ccc(=[N+](C)C)cc-3oc2c1	12	/	-2	/	/	/
Clc1ccc(Cc2ccccn2)cc1	/	12%	/	6%	20%	0%
CCOCCCNC(=O)c1ccc(OC(C)=O)cc1	1	/	-7	9%	0%	12%
CCCC(=O)Nc1ccc(Oc2ccc(NC(=O)CCC)cc2)cc1	9	2%	-2	15%	-3%	13%
CCC(C(=O)N1CCN(c2ncccn2)CC1)c1ccccc1 (stereo unspecified)	26*	0%	15	117%	0%	-11%
O=C1N[C@@H](Cc2ccccc2)C(=O)N2CCCC12 (stereo partly specified)	5	/	i	/	-11%	15%
